Compound activity as filed in PubChem BioAssay.
Hits are enriched below; roughly 3.6% of the tested compounds scored in any of these assays.
ERa coact inh: ER-alpha (human) coactivator binding inhibition; P03372; AID 629; inhibition, % at 25.6 µM; hit rate 1.7% among 86,000; TR-FRET ER-alpha LBD / SRC-1 peptide, estradiol-bound; in the data active = inhibition above about 50%;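 also: 0% = receptor plus peptide control and 100% = peptide only without receptor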
ERa coact pot: enhances coactivator binding to human estrogen receptor alpha. TR-FRET ERalpha-LBD/SRC-Cy5 coactivator binding, 2 h; 100 = basal binding, no effect. coactivator binding (% of control), % at 25.6 µM. hit rate 1.3% among 86,000. AID 639; in the data active = activity above about 200%;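 also: binding measured in presence of low estradiol as agonist stimulus; 0% = peptide alone without receptor and 100% = receptor with peptide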
NFkB transloc pot: enhances IL-1B driven NFkB nuclear translocation; HUVEC IL-1B NFkB p65 nuclear translocation imaging; activation, % at 2 µM; hit rate 0.3% among 94,000;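 active = activation above 40%, about the mean plus 3 SD, also judged a hit on visual image review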;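 also: percent activation is computed from the nuclear over cytoplasmic p65 intensity ratio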
ERb SRC1 inh: ER-beta (human) coactivator binding inhibition. Q92731. TR-FRET ER-beta LBD / SRC1-Cy5 peptide binding; receptor agonist-loaded with 1 µM estradiol. inhibition, % at 25.6 µM. hit rate 1.3% among 86,000. AID 633;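 active = compounds whose percent inhibition of the receptor-coactivator binding signal exceeds about 50% in the single-dose screen, limit read from the data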;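 also: 0% = receptor plus peptide wells without compound and 100% = peptide-only wells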
Target sequence (Q92731 whole entry, looked up, the tested form may be a part): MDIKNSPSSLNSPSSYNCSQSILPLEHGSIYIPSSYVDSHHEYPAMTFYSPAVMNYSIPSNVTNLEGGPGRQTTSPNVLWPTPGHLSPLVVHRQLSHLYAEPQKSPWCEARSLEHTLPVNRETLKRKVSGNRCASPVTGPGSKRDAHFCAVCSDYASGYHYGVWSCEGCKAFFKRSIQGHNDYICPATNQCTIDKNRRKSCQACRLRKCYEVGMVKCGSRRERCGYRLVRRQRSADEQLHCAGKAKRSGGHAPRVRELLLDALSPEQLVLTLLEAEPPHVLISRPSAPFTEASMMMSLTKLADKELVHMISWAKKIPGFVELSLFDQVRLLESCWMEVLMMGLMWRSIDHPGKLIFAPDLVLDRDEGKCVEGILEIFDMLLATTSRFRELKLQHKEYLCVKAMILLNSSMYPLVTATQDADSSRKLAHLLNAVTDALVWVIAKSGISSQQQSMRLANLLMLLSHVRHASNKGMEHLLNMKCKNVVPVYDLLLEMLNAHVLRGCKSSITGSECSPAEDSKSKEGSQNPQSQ
IL1B cytotox: toxic to HUVEC cells under IL-1B stimulation | HUVEC cell count loss, Hoechst imaging, IL-1B stimulated | cell count reduction, % at 2 µM | hit rate 0.41% among 94,000 | AID 845;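 active = cell count reduction more than 3 SD above the screen-wide mean, cut at about 70% in these data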;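 also: normalized per plate to untreated control cells as the no-loss baseline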
IL1B NFkB inh: blocks IL-1B driven NFkB nuclear translocation in HUVEC cells. HUVEC IL-1B NFkB p65 nuclear translocation imaging. inhibition, % at 2 µM. hit rate 0.43% among 94,000;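 active = inhibition above about 30% together with a positive call from visual inspection of the well image, limit read from the data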;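 also: nuclear over cytoplasmic p65 intensity ratio measured by imaging; 0% = IL-1B stimulated DMSO wells and 100% = unstimulated DMSO wells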
Active calls of the source: *; u = inconclusive; x = no result given; [ ] = another dose, or the depositor's remark.

SMILES	ERa coact inh	ERa coact pot	NFkB transloc pot	ERb SRC1 inh	IL1B cytotox	IL1B NFkB inh
COc1ccc2nc(SCC(=O)N3CCCCCC3)c(C#N)cc2c1	10	108	8	9	-4	-8
Cn1c(=O)c2c(nc(NCc3ccccc3)n2CC(=O)NCc2ccccc2)n(C)c1=O	x	x	0	x	17	0
O=C(CSc1nc2ccccc2n1CC(=O)NCc1ccccc1)NCc1ccco1	-3	91	-7	2	11	7
O=C(/C=C\Nc1ccccn1)c1ccc(Cl)cc1	-9	109	-3	-3	-26	3
CCOc1ccc(NC(=O)CSc2nnc(C(C)C)n2CC)cc1	1	108	u	4	95*	-57
Cc1ccccc1C(=O)Nc1ccccc1-n1cccc1	x	x	40*	x	0	-40
O=C(Nc1nnc(Cc2ccccc2)s1)c1ccco1	-2	102	13	-3	1	-13
O=C1NC(Nc2ccccn2)(C(F)(F)F)C(=O)N1c1ccc(F)cc1 (stereo unspecified)	15	105	7	11	-38	-7
O=C(CSc1ncnc2c1oc1ccccc12)Nc1ccccc1C(F)(F)F	23	721*[fluorescence artefact?]	x	29	x	x
Cn1nc(CC(=O)Nc2ncc(Br)s2)c2ccccc2c1=O	36	88	17	50*	17	-17
Cn1c(Cn2nnc(-c3ccccc3)n2)nnc1SCc1ccccc1Cl	-2	105	15	-12	-3	-15
CCCCSc1nnc(NC(=O)CCc2ccccc2)s1	-10	101	12	4	-36	-12
N#Cc1c(Cl)nc(SCc2ccccc2)nc1-c1ccccc1	x	x	-2	x	24	2
COc1ccc2c(C(=O)CN3CCN(CCO)CC3)c[nH]c2c1	-3	122	6	-2	-8	-6
COc1ccc(OC2C(=O)N(Cc3ccc4c(c3)OCO4)C2c2sccc2C)cc1 (stereo unspecified)	x	x	-2	x	10	2
Cc1cc(-c2nn3c(-c4ccccc4)nnc3s2)c2ccccc2n1	73*	98	18	36	9	-18
COCCn1c(SCC(=O)OCc2ccccc2)nc2c1c(=O)[nH]c(=O)n2C	9	95	x	-7	x	x
c1ccc(Cc2nnc3sc(-c4ccco4)nn23)cc1	64*[fluorescence artefact?]	74	4	59*	-10	-4
Cc1c(C)c2c(C)[nH]nc2oc1=O	-9	93	-14	-4	76*	14
CS(=O)(=O)N1CCC(C(=O)Nc2ccc3c(c2)OCCO3)CC1	0	103	8	1	-11	-8
CC(=O)Nc1ccc(C(=O)CSc2nnc(Cn3nnc4ccccc43)n2C)cc1	46	92	-78	18	-68	78*
CC(C)N(C(=O)CSc1nc2ccccc2n1Cc1ccc(F)cc1)C(C)C	-1	89	3	-21	9	-3
CCN1C(=O)/C(=C2\C=Cc3ccccc3N2CC)SC1=S	x	x	-2	x	-6	2
COc1ccc(CN2CCn3ncc(C(=O)Nc4cc(C)cc(C)c4)c3C2=O)cc1	15	252*[fluorescence artefact?]	-1	5	4	1
CCC(=C(c1ccc(OC)cc1)c1ccc(OC)cc1)c1cn(CC(O)CN2CCN(C)CC2)c2ccccc12 (stereo unspecified)	70*[fluorescence artefact?]	26	1	36	0	-1
SMILES	ERa coact inh	ERa coact pot	NFkB transloc pot	ERb SRC1 inh	IL1B cytotox	IL1B NFkB inh
COc1ccccc1-c1cc(C(F)(F)F)n2ncc(S(=O)(=O)c3ccccc3)c2n1	x	x	3	x	-11	-3
Cc1[nH]n(-c2ccccc2)c(=O)c1C1(C(F)(F)F)C(=O)N(c2ccc(F)cc2)C2=C1C(=O)CC(C)(C)C2 (stereo unspecified)	-7	86	9	-14	-1	-9
COc1cccc(CNC(=O)C2CCN(S(=O)(=O)N3CC(C)CC(C)C3)CC2)c1 (stereo unspecified)	1	107	0	-3	4	0
CCN(CC)CCc1c(C)[nH]c(C(=O)OCc2ccccc2)c1C	96*[fluorescence artefact?]	6	5	93*[fluorescence artefact?]	-6	-5
COc1ccc(N2CC(C(=O)OCC(=O)NCc3ccccc3)CC2=O)cc1 (stereo unspecified)	x	x	1	x	-31	-1
O=C(O)CS(=O)(=O)CC(=O)O	-9	130	4	-5	11	-4
Cc1ccc(NC(=O)Cn2nnc(C(=O)Nc3ccc(C)c(C)c3)c2N)cc1	70*[fluorescence artefact?]	149	16	26	-6	-16
Cc1ccc(-c2nnc(SCC(=O)Nc3ccccc3N3CCOCC3)o2)cc1	-11	104	2	-3	-7	-2
COc1cc(NC(=O)c2cccs2)c(OC)cc1NC(=O)CCn1nnc2ccccc21	-1	112	-4	51*[fluorescence artefact?]	-2	4
CCCc1cc(=O)[nH]c(Nc2ccc(O)cc2)n1	16	73	9	30	-7	-9
CCOc1ccc(C2C=C(c3ccccc3)Nc3ncnn32)cc1 (stereo unspecified)	-6	77	-8	-13	-53	8
Clc1ccc(-c2nc3ccccc3n2OCc2ccccc2)cc1	x	x	-6	x	-59	6
COc1ccc(S(=O)(=O)N(C)CC(=O)Nc2ccc3c(c2)OCO3)cc1OC	-18	87	-7	-10	81*	7
CCCc1cc(=O)[nH]c(NCc2ccc(Cl)cc2)n1	9	106	0	-7	90*	0
Cc1ccc2nc(SCC(=O)Nc3ccccc3N3CCOCC3)c(C#N)cc2c1	19	217*[fluorescence artefact?]	-9	17	3	9
N#Cc1cc2ccccc2nc1SCC(=O)Nc1ccc(S(=O)(=O)N2CCCC2)cc1	16	289*[fluorescence artefact?]	8	23	-16	-8
COC(=O)c1ccc2c(c1)C(C)(C)C(/C=C/c1ccc(OC)c(OC)c1OC)=[N+]2C	-14	73	-37	1	-2	37*
COc1ccccc1NC(=S)N1CCC(c2nc3cc(C)c(C)cc3[nH]2)CC1	x	x	-56	x	-15	56*
CCN1CCN(c2ccc(NC(=O)c3cccc4ncccc34)cc2)CC1	50*[fluorescence artefact?]	25	-6	63*[fluorescence artefact?]	29	6
O=C(COc1ccc(S(=O)(=O)NC2CCCCC2)cc1Cl)N1CCN(c2ccccc2)CC1	-3	87	-4	-11	-4	4
CN(C)NC1CCS(=O)(=O)C1 (stereo unspecified)	x	x	6	x	16	-6
Cc1ccc(-c2nnc(SCC(=O)Nc3sc(C)c(C)c3C#N)n2C)cc1	3	248*[fluorescence artefact?]	9	11	-46	-9
Cc1nc(-c2ccccc2)nc2[nH]c(-c3ccccc3)cc(=O)c12	24	334*[fluorescence artefact?]	14	44	0	-14
Cn1c(=O)c(C(=O)Nc2cnccn2)c(O)c2ccccc21	34	171	x	19	x	x
